Results: PubChem BioAssay (NCATS)
Records with an inconclusive call do not appear. Calls of active or inactive are those of the source. Unless noted, calls follow the shape of the dose curve; as a rule, active = well fitted curve in either direction with a large enough effect (not every such curve was filed as active); inconclusive = small, poorly fitted or top-dose-only effect, or another doubt; inactive = flat fitted curve, though single readings scatter.

Legend:
[1] = molecular target: Lysosomal acid glucosylceramidase (Homo sapiens) (UniProt P04062); assay: Glucocerebrosidase-p2 (AID 348; in the data active = potency below about 10 µM; also: potency is read from the fitted curve at half-maximal effect); settings: purified GBA, blue fluorogenic substrate, 40 min
How it was run: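 Normal human glucocerebrosidase (0.2 nM) with blue fluorogenic substrate (80 uM final) in citrate/phosphate pH 5.9 with 10mM sodium taurocholate, 0.01% tween-20; 40 min RT, NaOH/glycine stop; fluorescence Ex 365/Em 440; AC50 from a titration from 0.6 nM upwards.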

[2] = AP1 Signaling Pathway (AID 357); settings: ME-180 AP-1-bla reporter, EGF-induced, beta-lactamase ratio, 5 h; at 7.69 µM (top of the series) unless noted; also: % is scaled to controls: 0 for no effect and ±100 for the full control effect
How it was run: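 In this screen, ME-180 cells in Opti-MEM with 0.5% dialyzed FBS received EC50 EGF and compound titrations for 5 h. AP-1 reporter beta-lactamase was detected via CCF4 ratio, giving AC50 for positive and negative modulators.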

[3] = molecular target: Cytochrome P450 1A2 (Homo sapiens) (UniProt P05177); assay: p450-cyp1a2 (AID 410; calls by dose curve; also: potency is read from the fitted curve at half-maximal effect); settings: recombinant CYP1A2, luciferin-ME demethylation, luminescence; series mostly up to 57 µM
How it was run: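 Luminescent demethylation readout: Luciferin-ME (100uM, equal to Km) turned over by 20nM CYP1A2 for 60 min at room temperature after NADPH regeneration addition, following 10 min compound preincubation. Normalization used 57 uM furafylline as full inhibition.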

[4] = NFAT Signaling Pathway (AID 444); settings: Jurkat NFAT-bla M1, carbachol, beta-lactamase ratio, 5 h; at 7.69 µM (top of the series) unless noted;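 also: carbachol stimulus at about its EC50 of 1 µM final; % is scaled to controls: 0 for no effect and ±100 for the full control effect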
How it was run: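 Jurkat cells with NFAT-driven β-lactamase reporter and co-expressed M1 receptor, stimulated with carbachol (final 1 uM, ~EC50), compound titration, 5 h at 37 °C. CCF4 loaded 1 h at RT; 460/530 nm ratio gave %activity and AC50.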

[5] = Stat Signaling Pathway (AID 446); settings: ME-180 (cervical carcinoma) SIE beta-lactamase reporter, IL-6 stimulated, 5 h; at 7.69 µM (top of the series) unless noted;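 also: ME-180 cervical cancer cells given 40 pM IL-6 alongside compound; SIE-controlled beta-lactamase reporter measured as 460/530 nm FRET emission ratio; % is scaled to controls: 0 for no effect and ±100 for the full control effect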
How it was run: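 Normalization used AC90 stimulation (300 pM IL-6) and AC90 inhibition (125 nM pan-JAK inhibitor at 40 pM IL-6). The underlying signal is SIE-driven beta-lactamase in ME-180 cells after 5 h IL-6 exposure with compound.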

[6] = molecular target: Glucocorticoid receptor (Homo sapiens) (UniProt P04150); assay: GR-GFP Redistribution (AID 450;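 active = compounds whose dose series gives a full or clear partial fitted curve of increased nuclear translocation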; also: potency is read from the fitted curve at half-maximal effect); settings: U2OS GR-GFP nuclear translocation, laser cytometry, 2 h
[7] = molecular target: Glucocorticoid receptor (Homo sapiens) (UniProt P04150); assay: GR-EFC Redistribution (AID 451; calls by dose curve; also: potency is read from the fitted curve at half-maximal effect); settings: CHO-K1 GR-EFC translocation, beta-gal luminescence, 2 h
How it was run: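 CHO-K1 cells expressing nuclear EA and GR-ED fragments of b-gal; compounds titrated up to 46 uM final, 2 h at 37 C. GR nuclear translocation read as complemented b-gal luminescence after 1 h RT detection.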

[8] = molecular target: Mitogen-activated protein kinase 10 (Mus musculus) (UniProt Q61831); assay: JNK3 AlphaScreen Assay (AID 530); settings: JNK3 lysate, c-Jun phosphorylation; series mostly up to 57.1 µM;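 also: kinase came from lysate of stimulated human HepG2 cells; signal reports phosphorylation of biotinylated GST-cJun 1-79 at Ser73 with 10 µM ATP; % is scaled to controls: 0 for no effect and ±100 for the full control effect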
How it was run: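 Activity was read by AlphaScreen after JNK3-containing HepG2 lysate (cytokine pre-activated) phosphorylated biotinylated GST-cJun with 10 uM ATP at room temperature. Phospho-Ser73 cJun antibody with Protein-A acceptor beads provided detection.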

[9] = molecular target: 3',5'-cyclic-AMP phosphodiesterase 4B (Homo sapiens) (UniProt Q07343); assay: qHTS Assay for Inhibitors of PDE-IV (AID 607; active = well fitted activation curve with a large enough effect in the main read-out, with a control signal flat, not every such curve was filed as active; also: % of control where 0% means no effect); settings: HEK293 ACTOne CNG channel cells, membrane potential fluorescence; series mostly up to 22.9 µM
How it was run: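 HEK293 ACTOne cells with CNG channel (1000/well), endogenous PDE4; membrane potential dye, compounds up to 22.9 uM final. Fluorescence Ex 535/Em 590; RO 20-1724 (100 uM final) as reference.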

[10] = molecular target: Cytochrome P450 3A4 (Homo sapiens) (UniProt P08684); assay: qHTS Assay for Activators of Cytochrome P450 3A4 (AID 885; active = well fitted curve in the direction sought with a large enough effect; an effect the other way counts as inactive or inconclusive; also: nearly all actives have a fitted effect of over 65% in size); settings: recombinant CYP3A4, Luciferin-PPXE luminescence, 60 min; series mostly up to 57.1 µM
How it was run: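 Human CYP3A4 dealkylates Luciferin-PPXE to luciferin, which luciferase detection converts to light. Substrate was at its KM (25uM), buffer 200mM KPO4, reaction 60 min at RT.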

[11] = Confirmation and Secondary Assay for Modulators of Hemoglobin Beta Chain Splicing at IVS2 654 locus (AID 910; active = well fitted curve in the direction sought with a large enough effect; an effect the other way counts as inactive or inconclusive;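 also: HeLa cells stably carrying EGFP split by mutant beta-globin IVS2-654 intron; % of control where 0% means no effect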); settings: HeLa EGFP-654 splicing reporter, GFP fluorescence, 48 h; series mostly up to 38.3 µM
How it was run: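 HeLa cells stably expressing EGFP interrupted by β-globin IVS2-654 intron, seeded overnight in Opti-MEM/2% FCS, then treated 2 days at 37 °C. Restored splicing read as total peak GFP intensity per well by laser scanning cytometry (488 nm excitation, 500–520 nm emission); 500 nM antisense PNA as control.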

[12] = Confirmation and Secondary Assay for Modulators of Hemoglobin Beta Chain Splicing at IVS2 705 locus (AID 930; active = well fitted curve in the direction sought with a large enough effect; an effect the other way counts as inactive or inconclusive;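 also: HeLa cells stably expressing the EGFP-705 splicing reporter; GFP fluorescence per well restored by corrected splicing of the IVS2-705 intron in EGFP; % of control where 0% means no effect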); settings: HeLa EGFP-705 splicing reporter, GFP fluorescence, 48 h; series mostly up to 38.3 µM
How it was run: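 HeLa EGFP-705 reporter; 500 cells/well, o/n 37C 5% CO2; cpd 2 d; 488 ex/500-520 em laser scan; total peak GFP intensity/well. Ref: 500 nM […] antisense PNA.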

[13] = qHTS Assay for Lipid Storage Modulators (AID 1519; calls by dose curve); settings: Drosophila S3 cells, BODIPY lipid droplet/cell ratio, laser cytometry, cells loaded with oleic acid; for activity change, negative = inhibition: at 57.5 µM (top of the series)
How it was run: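 Cells seeded at 5,000 per well were treated with compounds over a concentration series and loaded with oleic acid (400 uM, as added). Lipid droplet fluorescence (488 nm excitation, 500-530 nm channel) was read by laser-scanning cytometry and normalized to 20 uM Triacsin C.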

[14] = Primary qHTS for small molecule stabilizers of the endoplasmic reticulum resident proteome: Secreted ER Calcium Modulated Protein (SERCaMP) assay (AID 1508630; active = well fitted curve in the direction sought with a large enough effect; an effect the other way counts as inactive or inconclusive; also: % is scaled to controls: 0 for no effect and ±100 for the full control effect); settings: SH-SY5Y GLuc-SERCaMP (Gaussia luciferase released on ER calcium loss) secretion, thapsigargin, luminescence; series mostly up to 38.4 µM
How it was run: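 The SH-SY5Y reporter protocol was run at 3 concentrations up to 38.3 uM (primary) or 11 concentrations (follow-up): 16 h compound, 100 nM thapsigargin for 4 h, then extracellular luciferase luminescence.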

[15] = molecular target: Cytochrome P450 3A4 (Homo sapiens) (UniProt P08684); assay: qHTS Assay for Inhibitors and Substrates of Cytochrome P450 3A4 (AID 884; active = well fitted curve in the direction sought with a large enough effect; an effect the other way counts as inactive or inconclusive; also: potency is read from the fitted curve at half-maximal effect; nearly all actives have a fitted effect of over 50% in size); settings: recombinant CYP3A4, Luciferin-PPXE luminescence; series mostly up to 57.1 µM
How it was run: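 Luminescent readout of luciferin produced by CYP3A4 (20 nM) dealkylation of Luciferin-PPXE, 25 uM (its KM). NADPH-driven reaction ran 60 min at RT after 10 min compound preincubation; data scaled to 57 uM ketoconazole as 100% inhibition.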

[16] = molecular target: Ubiquitin carboxyl-terminal hydrolase 1 (Homo sapiens) (UniProt O94782); assay: Inhibitors of USP1/UAF1: Pilot qHTS (AID 504865; active = well fitted curve in the direction sought with a large enough effect; an effect the other way counts as inactive or inconclusive;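 also: rhodamine fluorescence freed from ubiquitin-rhodamine substrate followed over time; top concentration of the series differs between compounds; % is scaled to controls: 0 for no effect and ±100 for the full control effect; nearly all actives have a fitted effect of over 35% in size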); settings: purified USP1/UAF1, Ub-rhodamine cleavage fluorescence; series mostly up to 54.9 µM
How it was run: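 Enzyme-free wells gave the negative control, while test wells held 1nM USP1/UAF1 preincubated with compound for 15 min at room temperature. Ub-Rho at 150nM final started the reaction, and fluorescence at 480/540 nm was recorded kinetically.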

[17] = molecular target: Cytochrome P450 2C19 (Homo sapiens) (UniProt P33261); assay: qHTS Assay for Inhibitors and Substrates of Cytochrome P450 2C19 (AID 899; active = well fitted curve in the direction sought with a large enough effect; an effect the other way counts as inactive or inconclusive; also: potency is read from the fitted curve at half-maximal effect; nearly all actives have a fitted effect of over 60% in size); settings: recombinant CYP2C19, luciferin-H EGE luminescence; series mostly up to 57.1 µM
How it was run: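 5 nM human CYP2C19 with 10uM Luciferin-H EGE (at KM) in 50mM KPO4, compound preincubated 10 min at 37C, then NADPH regeneration for 60 min at 37C. Luciferin read by luminescence after detection reagent; normalized to 57uM ketoconazole as full inhibition.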

[18] = molecular target: Cytochrome P450 2D6 (Homo sapiens) (UniProt P10635); assay: qHTS Assay for Inhibitors and Substrates of Cytochrome P450 2D6 (AID 891; active = well fitted curve in the direction sought with a large enough effect; an effect the other way counts as inactive or inconclusive; also: potency is read from the fitted curve at half-maximal effect; nearly all actives have a fitted effect of over 60% in size); settings: recombinant CYP2D6, luciferin-ME EGE luminescence; series mostly up to 57.1 µM
How it was run: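 Luminescent read-out of luciferin formed by 5 nM human CYP2D6 demethylating 30 uM Luciferin-ME EGE (Km level) over 60 min at room temperature after NADPH regeneration addition. Data normalized to full inhibition by 1.43 uM quinidine.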

[19] = measured here: cell count channel max response
[20] = measured here: lipid channel max response

Chain of Lysosomal acid glucosylceramidase (Homo sapiens) (P04062 whole entry, looked up): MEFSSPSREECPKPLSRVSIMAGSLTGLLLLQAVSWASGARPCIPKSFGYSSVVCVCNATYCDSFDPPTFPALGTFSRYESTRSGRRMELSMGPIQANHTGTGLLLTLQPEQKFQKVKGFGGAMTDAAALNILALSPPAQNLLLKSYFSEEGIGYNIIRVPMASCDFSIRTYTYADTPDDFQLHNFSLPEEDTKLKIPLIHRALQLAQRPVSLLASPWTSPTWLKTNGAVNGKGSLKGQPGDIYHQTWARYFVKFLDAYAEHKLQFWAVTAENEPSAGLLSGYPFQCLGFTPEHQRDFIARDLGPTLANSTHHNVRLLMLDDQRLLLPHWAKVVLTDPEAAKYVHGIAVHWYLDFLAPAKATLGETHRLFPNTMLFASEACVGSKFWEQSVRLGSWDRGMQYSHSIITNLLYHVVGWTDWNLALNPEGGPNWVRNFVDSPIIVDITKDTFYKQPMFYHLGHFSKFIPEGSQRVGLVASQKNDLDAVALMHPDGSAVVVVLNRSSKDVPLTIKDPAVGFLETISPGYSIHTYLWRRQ
Chain of Cytochrome P450 3A4 (Homo sapiens) (P08684 whole entry, looked up): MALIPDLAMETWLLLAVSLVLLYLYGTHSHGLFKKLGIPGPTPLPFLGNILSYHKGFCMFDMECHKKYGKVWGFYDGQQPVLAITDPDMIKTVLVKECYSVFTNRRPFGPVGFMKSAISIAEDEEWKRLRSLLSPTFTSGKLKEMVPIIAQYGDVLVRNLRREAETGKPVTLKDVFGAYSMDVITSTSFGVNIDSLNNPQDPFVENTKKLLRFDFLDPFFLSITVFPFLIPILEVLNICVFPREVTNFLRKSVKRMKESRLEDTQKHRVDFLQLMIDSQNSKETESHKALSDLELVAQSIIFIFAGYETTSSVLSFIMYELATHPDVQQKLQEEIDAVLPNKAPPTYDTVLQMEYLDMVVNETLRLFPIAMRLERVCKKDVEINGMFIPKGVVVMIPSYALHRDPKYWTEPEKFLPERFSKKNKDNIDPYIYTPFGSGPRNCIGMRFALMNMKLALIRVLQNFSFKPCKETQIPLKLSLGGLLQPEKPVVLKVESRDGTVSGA
Chain of Glucocorticoid receptor (Homo sapiens) (P04150 whole entry, looked up, the tested form may be a part): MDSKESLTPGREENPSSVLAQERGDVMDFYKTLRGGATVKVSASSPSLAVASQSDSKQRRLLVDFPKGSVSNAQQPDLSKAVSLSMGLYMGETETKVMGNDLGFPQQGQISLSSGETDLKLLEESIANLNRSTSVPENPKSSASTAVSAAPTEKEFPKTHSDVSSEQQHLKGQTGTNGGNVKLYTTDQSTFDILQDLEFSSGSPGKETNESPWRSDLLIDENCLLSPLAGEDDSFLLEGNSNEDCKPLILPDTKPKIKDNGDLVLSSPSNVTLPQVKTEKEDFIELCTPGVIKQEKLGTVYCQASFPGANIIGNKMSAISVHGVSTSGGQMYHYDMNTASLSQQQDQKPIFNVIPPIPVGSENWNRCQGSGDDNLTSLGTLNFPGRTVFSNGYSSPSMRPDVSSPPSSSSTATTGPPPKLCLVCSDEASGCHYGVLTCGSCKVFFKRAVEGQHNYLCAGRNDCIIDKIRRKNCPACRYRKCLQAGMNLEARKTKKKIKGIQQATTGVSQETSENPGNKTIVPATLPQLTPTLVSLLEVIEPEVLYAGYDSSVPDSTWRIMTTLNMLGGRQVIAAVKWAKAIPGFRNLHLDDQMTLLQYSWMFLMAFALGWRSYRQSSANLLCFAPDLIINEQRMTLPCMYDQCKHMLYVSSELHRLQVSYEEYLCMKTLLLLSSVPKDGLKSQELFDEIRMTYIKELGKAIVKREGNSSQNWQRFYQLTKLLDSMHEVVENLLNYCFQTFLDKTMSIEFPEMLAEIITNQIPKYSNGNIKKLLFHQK
Chain of 3',5'-cyclic-AMP phosphodiesterase 4B (Homo sapiens) (Q07343 whole entry, looked up): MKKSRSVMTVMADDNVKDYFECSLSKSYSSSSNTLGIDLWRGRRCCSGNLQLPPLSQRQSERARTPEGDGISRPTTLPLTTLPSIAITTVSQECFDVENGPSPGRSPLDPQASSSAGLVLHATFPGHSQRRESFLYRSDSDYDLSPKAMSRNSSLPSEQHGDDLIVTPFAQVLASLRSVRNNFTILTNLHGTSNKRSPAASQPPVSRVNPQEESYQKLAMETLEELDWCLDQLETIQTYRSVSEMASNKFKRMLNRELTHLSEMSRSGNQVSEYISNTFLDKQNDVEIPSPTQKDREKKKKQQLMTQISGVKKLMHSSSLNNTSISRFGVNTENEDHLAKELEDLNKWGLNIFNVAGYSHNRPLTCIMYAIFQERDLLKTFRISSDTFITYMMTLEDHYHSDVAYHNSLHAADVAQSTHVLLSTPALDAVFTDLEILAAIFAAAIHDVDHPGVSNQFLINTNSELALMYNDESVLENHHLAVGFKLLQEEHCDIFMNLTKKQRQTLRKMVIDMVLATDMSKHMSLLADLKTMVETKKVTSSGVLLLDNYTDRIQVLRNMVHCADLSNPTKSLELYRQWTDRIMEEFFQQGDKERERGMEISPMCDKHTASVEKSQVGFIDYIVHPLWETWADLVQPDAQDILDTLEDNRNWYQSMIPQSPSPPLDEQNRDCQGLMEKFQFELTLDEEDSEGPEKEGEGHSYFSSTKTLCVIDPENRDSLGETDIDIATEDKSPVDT
Chain of Cytochrome P450 1A2 (Homo sapiens) (P05177 whole entry, looked up): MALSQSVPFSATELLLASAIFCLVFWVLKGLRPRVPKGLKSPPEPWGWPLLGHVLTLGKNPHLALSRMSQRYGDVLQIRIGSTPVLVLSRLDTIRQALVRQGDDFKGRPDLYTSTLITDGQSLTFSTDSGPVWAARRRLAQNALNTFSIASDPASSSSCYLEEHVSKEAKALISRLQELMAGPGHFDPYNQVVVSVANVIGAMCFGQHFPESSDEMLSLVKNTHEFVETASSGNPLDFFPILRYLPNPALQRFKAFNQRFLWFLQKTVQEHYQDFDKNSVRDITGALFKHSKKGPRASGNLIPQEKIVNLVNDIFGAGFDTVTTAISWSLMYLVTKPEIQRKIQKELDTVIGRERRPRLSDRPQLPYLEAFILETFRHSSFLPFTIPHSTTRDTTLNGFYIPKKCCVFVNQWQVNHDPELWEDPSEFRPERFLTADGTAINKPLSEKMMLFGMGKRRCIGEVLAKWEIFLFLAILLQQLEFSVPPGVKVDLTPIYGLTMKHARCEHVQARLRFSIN
Chain of Ubiquitin carboxyl-terminal hydrolase 1 (Homo sapiens) (O94782 whole entry, looked up): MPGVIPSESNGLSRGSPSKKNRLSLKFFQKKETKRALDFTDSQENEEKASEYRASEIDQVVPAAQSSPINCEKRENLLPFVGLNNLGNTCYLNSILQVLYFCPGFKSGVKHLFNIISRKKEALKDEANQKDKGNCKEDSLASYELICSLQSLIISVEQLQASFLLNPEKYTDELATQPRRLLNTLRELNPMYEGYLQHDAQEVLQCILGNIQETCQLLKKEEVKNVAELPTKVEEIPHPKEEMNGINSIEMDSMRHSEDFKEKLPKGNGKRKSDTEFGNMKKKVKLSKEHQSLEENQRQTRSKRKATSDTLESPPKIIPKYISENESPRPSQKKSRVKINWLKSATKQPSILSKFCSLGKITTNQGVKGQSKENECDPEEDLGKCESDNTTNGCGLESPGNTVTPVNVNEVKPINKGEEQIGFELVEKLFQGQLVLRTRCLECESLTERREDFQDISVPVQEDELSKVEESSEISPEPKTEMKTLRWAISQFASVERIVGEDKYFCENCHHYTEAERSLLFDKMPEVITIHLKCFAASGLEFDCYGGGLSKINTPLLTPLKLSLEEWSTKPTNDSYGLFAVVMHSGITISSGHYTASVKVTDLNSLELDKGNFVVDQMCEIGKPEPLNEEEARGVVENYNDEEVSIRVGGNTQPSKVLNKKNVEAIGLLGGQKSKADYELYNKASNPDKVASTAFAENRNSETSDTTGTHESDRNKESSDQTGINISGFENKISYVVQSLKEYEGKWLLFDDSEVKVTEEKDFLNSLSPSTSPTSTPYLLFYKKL
Chain of Cytochrome P450 2D6 (Homo sapiens) (P10635 whole entry, looked up): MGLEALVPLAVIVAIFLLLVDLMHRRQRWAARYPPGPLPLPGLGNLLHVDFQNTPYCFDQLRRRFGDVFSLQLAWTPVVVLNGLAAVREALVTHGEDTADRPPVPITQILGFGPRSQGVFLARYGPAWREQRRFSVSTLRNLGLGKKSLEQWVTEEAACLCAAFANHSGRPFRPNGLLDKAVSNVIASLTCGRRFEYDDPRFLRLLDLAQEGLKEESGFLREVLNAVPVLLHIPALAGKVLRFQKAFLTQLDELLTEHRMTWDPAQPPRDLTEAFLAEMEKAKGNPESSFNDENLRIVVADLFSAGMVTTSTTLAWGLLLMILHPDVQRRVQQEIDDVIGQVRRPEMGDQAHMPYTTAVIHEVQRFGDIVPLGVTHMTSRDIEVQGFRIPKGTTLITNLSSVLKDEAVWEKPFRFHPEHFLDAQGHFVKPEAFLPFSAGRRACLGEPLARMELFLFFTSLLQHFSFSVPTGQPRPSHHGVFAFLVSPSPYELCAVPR
Chain of Cytochrome P450 2C19 (Homo sapiens) (P33261 whole entry, looked up): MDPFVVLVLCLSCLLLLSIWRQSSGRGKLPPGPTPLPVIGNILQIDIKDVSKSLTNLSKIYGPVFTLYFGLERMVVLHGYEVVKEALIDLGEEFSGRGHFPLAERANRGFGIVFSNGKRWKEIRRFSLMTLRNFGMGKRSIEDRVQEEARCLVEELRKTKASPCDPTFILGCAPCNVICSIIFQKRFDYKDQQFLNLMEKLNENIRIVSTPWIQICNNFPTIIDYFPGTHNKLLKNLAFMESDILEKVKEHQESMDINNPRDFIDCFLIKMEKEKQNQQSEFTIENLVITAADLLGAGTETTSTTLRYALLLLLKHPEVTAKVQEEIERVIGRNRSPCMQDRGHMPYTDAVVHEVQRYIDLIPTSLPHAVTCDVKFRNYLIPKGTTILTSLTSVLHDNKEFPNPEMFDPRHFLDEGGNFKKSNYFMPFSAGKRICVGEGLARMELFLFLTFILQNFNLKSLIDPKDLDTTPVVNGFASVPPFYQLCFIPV

Row | SMILES | Potency [1] | activity change, negative = inhibition [2] | Potency [3] | activity change, negative = inhibition [4] | activity, negative = inhibition [5] | Potency [6] | Potency [7] | outcome [8] | Potency [9] | Potency [10] | outcome [11] | outcome [12] | activity change, negative = inhibition [13] | max response [13, 19] | max response [13, 20] | Potency [14] | Potency [15] | Potency [16] | Potency [17] | Potency [18]
1 | COCCNc1ccnc(-c2cccc(NS(C)(=O)=O)c2)n1 | > 11.4 µM (inactive) | -8.74% (inactive) | 2 µM (active) | 12.6% (inactive) | -1.1% (inactive) | > 46 µM (inactive) | > 46 µM (inactive) | inactive | inactive | inactive | inactive | inactive | 9.23% (inactive) | 14.8% | 25.9% | inactive |  |  |  | 
2 | Cc1cccc(CNc2ccnc(-c3ccoc3)n2)c1 | > 11.4 µM (inactive) | 0.94% (inactive) | 2 µM (active) | 0.371% (inactive) | 6.16% (inactive) | > 46 µM (inactive) | > 46 µM (inactive) | inactive | inactive | inactive | inactive | inactive | 6.91% (inactive) | 1.7% | 4.61% | inactive |  |  |  | 
3 | Cc1noc(C)c1-c1nccc(NCc2cccnc2)n1 | > 11.4 µM (inactive) | 7.38% (inactive) | 0.158 µM (active) | -9.01% (inactive) | 10.1% (inactive) | > 46 µM (inactive) | > 46 µM (inactive) | inactive | inactive |  | inactive | inactive | 4.68% (inactive) | 14.6% | 21.8% | inactive | 3.98 µM (active) |  |  | 
4 | c1cncc(CNc2cc(-c3ccc4c(c3)OCO4)ncn2)c1 | > 11.4 µM (inactive) | -7.3% (inactive) | 0.251 µM (active) | 11.5% (inactive) | 3.19% (inactive) | > 46 µM (inactive) |  | inactive | inactive |  | inactive | inactive | 11.7% (inactive) | 14% | 18.9% | inactive |  | inactive |  | 
5 | COc1ncc2ncc(=O)n(C)c2n1 | > 11.4 µM (inactive) | -3.14% (inactive) | 12.6 µM (active) | 2.1% (inactive) | -12.1% (inactive) | > 9.22 µM (inactive) | > 46 µM (inactive) | inactive | inactive |  |  |  | 6.15% (inactive) | 14.9% | 24.1% | inactive |  |  |  | 
6 | COc1cccc(-c2cncnc2-n2ccnc2)c1 | > 11.4 µM (inactive) | 3.37% (inactive) | 0.1 µM (active) | -0.356% (inactive) | -1.78% (inactive) | > 46 µM (inactive) | > 46 µM (inactive) | inactive | inactive | inactive | inactive | inactive | 7.42% (inactive) | -2.24% | 4.82% | inactive | 0.316 µM (active) |  | 0.631 µM (active) | 
7 | c1ccc(CNc2ccnc(-c3ccoc3)n2)cc1 | > 11.4 µM (inactive) | -4.42% (inactive) | 2.51 µM (active) | 4.39% (inactive) | 10.2% (inactive) | > 46 µM (inactive) | > 46 µM (inactive) | inactive |  | inactive | inactive | inactive | 9.38% (inactive) | 7.25% | 15% | inactive |  |  |  | 
8 | COc1ccc2[nH]cc(CCNc3cc(-c4ccccc4C(F)(F)F)ncn3)c2c1 | > 11.4 µM (inactive) | -26.7% (inactive) | 10 µM (active) | 14% (inactive) | 0.643% (inactive) | > 46 µM (inactive) | > 46 µM (inactive) | inactive | inactive | inactive | inactive | inactive | 6.48% (inactive) | -3.31% | 0.275% | inactive | 5.01 µM (active) |  |  | 
9 | COCCNc1ccnc(-c2ccccc2CN(C)C)n1 | > 11.4 µM (inactive) | 3.13% (inactive) | 5.01 µM (active) | -0.192% (inactive) | 11.3% (inactive) | > 46 µM (inactive) |  | inactive | inactive |  | inactive | inactive | 1.95% (inactive) | -5.81% | 7.72% | inactive |  | inactive |  | 
10 | Cn1c(=O)cnc2cnc(Oc3ccccc3)nc21 | > 11.4 µM (inactive) | 5.77% (inactive) | 10 µM (active) | 4.94% (inactive) | -3.04% (inactive) | > 9.22 µM (inactive) | > 46 µM (inactive) | inactive | inactive |  |  |  | 3.92% (inactive) | 18.8% | 25.3% | inactive |  |  |  | 
11 | COc1cccc(-c2nccc(-n3ccnc3)n2)c1 | > 11.4 µM (inactive) | 9.38% (inactive) | 0.0316 µM (active) | 14% (inactive) | -0.599% (inactive) | > 46 µM (inactive) | > 46 µM (inactive) | inactive | inactive | inactive | inactive | inactive | 4.69% (inactive) | 4.96% | 13.1% | inactive |  |  |  | 7.94 µM (active)
